From PubChem BioAssay (NCI)
About 83,000 compounds went through this panel and 20% of them were active in at least one assay; those are over-represented in the sample as a whole.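 96-well plates, one dose, 48 hours. Percent growth reported; active if below 10.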 Calls of active or inactive are those of the source.

What was measured:
Experiment in all cases: NCI-60 one-dose screen, 48 h (100 = growth as untreated, 0 = no growth, -100 = all killed)
Conditions in all cases: 10 µM unless noted
[1] = test system: DU-145 prostate
[2] = test system: K-562 leukemia
[3] = test system: MALME-3M melanoma
[4] = test system: MDA-MB-231 breast
[5] = test system: RXF 393 renal
[6] = test system: SF-268 CNS
[7] = test system: SF-295 CNS
[8] = test system: SF-539 CNS
[9] = test system: UACC-257 melanoma
[10] = test system: M14 melanoma
[11] = test system: HCT-15 colon
[12] = test system: HT29 colon
[13] = test system: SNB-75 CNS
[14] = test system: SNB-19 CNS
[15] = test system: U251 CNS
[16] = test system: PC-3 prostate
[17] = test system: SK-MEL-5 melanoma
[18] = test system: UACC-62 melanoma
[19] = test system: LOX IMVI melanoma
[20] = test system: SK-MEL-28 melanoma

Measured: growth

C#CCOc1ccc(/C=N/Nc2nc(-c3ccc(OC)cc3)cs2)cc1
inactive: [1] 78.7% | [2] 47.7% | [3] 83.9% | [4] 91.3% | [5] 99.1% | [6] 87.2% | [7] 66.8% | [8] 97.3% | [9] 76.1% | [10] 93.1% | [11] 80.1% | [12] 105% | [13] 86.2% | [14] 87.8% | [15] 96.4% | [16] 73.1% | [17] 70.1% | [18] 67.1% | [19] 89.7% | [20] 102%

CC(=O)c1cc(C(=O)N2c3ccccc3Sc3ccccc32)n2c1ccc1ccccc12
inactive: [1] 75% | [2] 23.6% | [3] 62% | [4] 97.4% | [5] 66.9% | [6] 67.5% | [7] 41% | [8] 69.1% | [9] 51.8% | [10] 40.8% | [11] 41.6% | [12] 30% | [13] 38.7% | [14] 57.8% | [15] 48.6% | [16] 46.1% | [17] 44.1% | [18] 33.9% | [19] 58.9% | [20] 61.1%

Cn1ncc2c(C(=O)c3ccc(F)cc3)nc(C(C)(C)C)nc21
inactive: [1] 102% | [2] 104% | [3] 89.7% | [4] 102% | [5] 94.1% | [6] 97.3% | [7] 99.6% | [8] 97.1% | [9] 94.3% | [10] 100% | [11] 97.7% | [12] 104% | [13] 89.6% | [14] 95.4% | [15] 98.6% | [16] 92.5% | [17] 100% | [18] 98% | [19] 95.7% | [20] 98%

Cc1cc(=O)oc2cc(OCCCOc3ccc(/C=C/C(=O)Nc4ccc(Br)cc4)cc3)ccc12
inactive: [1] 67.1% | [2] 78.4% | [3] 40.4% | [4] 70.5% | [5] 57.8% | [6] 67.8% | [7] 95.1% | [8] 87.9% | [9] 91.4% | [10] 84% | [11] 82.3% | [12] 90.8% | [13] 115% | [14] 86.9% | [15] 97.8% | [16] 81.8% | [17] 85% | [18] 94.5% | [19] 67.9% | [20] 86.6%

O=C1[C@@H]2Cc3c([nH]c4ccccc34)[C@@H](c3ccc(Cl)cc3)N2C(=O)CN1C1CCN(Cc2ccccc2)CC1
active: [2] 3.54% | [10] 7.82% | [12] -28.4% | [19] -15%
inactive: [1] 57.5% | [3] 79.6% | [4] 64.2% | [5] 50.3% | [6] 48% | [7] 85.2% | [8] 72.7% | [9] 75.8% | [11] 34.1% | [13] 29% | [14] 50.5% | [15] 34.7% | [16] 21.4% | [17] 54.2% | [18] 62.3% | [20] 88.1%

CN1CCN(Cc2ccc(NC(=O)c3cncc(C#Cc4cnc5ccc(OC6CCOCC6)nn45)c3)cc2C(F)(F)F)CC1
active: [1] -89.5% | [2] -0.118% | [3] -87.5% | [4] -59.9% | [5] -80.9% | [6] -58.4% | [7] -97% | [8] -92.8% | [9] -72.3% | [10] -91.2% | [11] -66.4% | [12] -68% | [13] -84.9% | [14] -84% | [15] -82.8% | [16] -49.7% | [17] -95.6% | [18] -70.5% | [19] -93% | [20] -82.5%

CC1=Cc2ccccc2OC12C=Cc1ccccc1O2 (stereo not given)
inactive: [1] 119% | [2] 92.3% | [3] 98.7% | [4] 89.8% | [5] 97.8% | [6] 98.8% | [7] 97.2% | [8] 97.8% | [9] 114% | [10] 107% | [11] 96.8% | [12] 98.2% | [13] 81.4% | [14] 91.1% | [15] 102% | [16] 84.9% | [17] 92.4% | [18] 83% | [19] 90.6% | [20] 114%

Cn1cc(-c2nn3cc(-c4ccncc4)nc3s2)c2cc(Br)ccc21
inactive: [1] 75.1% | [3] 56.8% | [4] 78.5% | [5] 65.4% | [6] 68.8% | [7] 38.5% | [8] 80.4% | [9] 98.3% | [10] 52% | [11] 18% | [13] 45.9% | [14] 81.7% | [15] 54.7% | [16] 30.2% | [17] 57.9% | [18] 61.5% | [19] 52.5% | [20] 94.2%
active: [2] 4.34% | [12] 4.54%

Cc1ccc2c(n1)C(=O)C(Cl)=C(Nc1cc(C(F)(F)F)cc(C(F)(F)F)c1)C2=O
inactive: [1] 95.3% | [3] 47.9% | [4] 87.1% | [5] 74.5% | [6] 87.1% | [7] 95.7% | [8] 93.9% | [9] 75.2% | [10] 89.9% | [12] 102% | [13] 98.3% | [14] 90.6% | [15] 85.2% | [16] 80.5% | [17] 77% | [18] 79.9% | [19] 66.2% | [20] 88.7%
active: [2] 4.18% | [11] 6.82%

Cn1c(SCC(=O)c2ccc(Br)cc2)nc2ccccc2c1=O
inactive: [1] 97.8% | [2] 85.2% | [3] 111% | [4] 94.9% | [5] 115% | [6] 97.5% | [7] 97.6% | [8] 97.3% | [9] 108% | [10] 96.6% | [11] 99.5% | [12] 101% | [13] 94.3% | [14] 100% | [15] 103% | [16] 96.5% | [17] 92.5% | [18] 77.5% | [19] 95.9% | [20] 97.3%

C#C[C@]1(O)CC[C@H]2[C@@H]3CC=C4c5sc(Nc6cc(Cl)ccc6OC)nc5CC[C@]4(C)[C@H]3CC[C@@]21C
active: [2] 4.32% | [5] -74.9% | [7] -62.4% | [8] -22.1% | [9] -16.3% | [10] -51.7% | [13] -1.39% | [16] -9.76% | [17] -43.9% | [18] -3.92% | [19] -71.7% | [20] -59.1%
inactive: [1] 19.1% | [3] 12.1% | [4] 43.6% | [6] 24.6% | [11] 16.3% | [12] 34.9% | [14] 28.3% | [15] 15.3%

C(=N\Nc1nc(N/N=C/c2ccc3c(c2)OCO3)nc(N2CCCCC2)n1)/c1ccc2c(c1)OCO2
inactive: [1] 99.8% | [2] 41.1% | [3] 120% | [4] 90.7% | [5] 79.7% | [6] 100% | [7] 77.8% | [8] 87.6% | [9] 108% | [10] 97.3% | [11] 33.8% | [12] 38.2% | [13] 113% | [14] 80.3% | [15] 81.4% | [16] 73.6% | [17] 96.8% | [18] 102% | [19] 47.9% | [20] 109%

CN1CCN(Cc2ccc(NC(=O)c3cncc(C#Cc4cnc5ccc(N)nn45)c3)cc2C(F)(F)F)CC1
inactive: [1] 17.7% | [7] 53.8% | [9] 55.3% | [11] 49.5% | [13] 57.7% | [14] 35% | [15] 54.6% | [16] 36.9% | [17] 60.8% | [18] 70.8% | [20] 41.2%
active: [2] 6.78% | [3] -36.6% | [4] 2.36% | [5] -9.41% | [6] 6.31% | [8] 3.36% | [10] -1.8% | [12] 5.96% | [19] -63%

COc1cc2c3c(cc4c5c(ccc4c3c1OC)OCO5)N(CCN(C)C)C2=O
active: [1] 0.415% | [2] 1.42% | [3] -79.8% | [4] -1.13% | [5] -88.5% | [6] 5.2% | [7] -16.8% | [8] -58.4% | [9] -32.9% | [10] -54.5% | [11] -6.74% | [12] -9.31% | [13] -75.5% | [14] 1.56% | [15] -2.59% | [16] 6.59% | [17] -90.1% | [18] -64% | [19] -82.6% | [20] -86.6%

C#C[C@]1(O)CC[C@H]2[C@@H]3CC=C4c5sc(Nc6ncccc6C)nc5CC[C@]4(C)[C@H]3CC[C@@]21C
active: [2] -9.62% | [3] -19% | [5] -75.3% | [6] 7.66% | [7] -70% | [8] -56.4% | [9] -35.8% | [10] -55.9% | [11] -1.06% | [13] -2.92% | [14] 1.7% | [15] 3.14% | [16] -18.4% | [17] 5.96% | [18] -25.9% | [19] -78% | [20] -78.7%
inactive: [1] 36.8% | [4] 12.8% | [12] 25.4%
